Screening results: PubChem BioAssay, several laboratories
aSyn UTR inh: 5' untranslated region of α-synuclein, MLPCN primary screen; inhibition, % (tested at 7.5 µM); AID 1813; alpha-synuclein 5'UTR reporter, inhibitor activity; hit rate 0.82% among 300,000; in the data active = inhibition above about 60%;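 also: H4 neuroglioblastoma cells stably carrying SNCA 5'UTR luciferase fusion; 0% = DMSO wells and 100% = positive control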
697 NFkB inh: inhibitors of the PMA/ionomycin-induced NF-kB reporter in 697 B cells | 697 B-cell NF-kB luciferase reporter, 16 h | inhibition, % at 4 µM | hit rate 0.33% among 330,000; in the data active = inhibition above about 35%
Gli-Sufu block: antagonists of Gli-Sufu signaling | Sufu-KO-LIGHT fibroblasts, Gli luciferase reporter luminescence | inhibition, % at 5 µM | hit rate 0.74% among 340,000 | AID 588413;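 active = inhibition above about 55%, limit read from the data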;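 also: 0% = DMSO-treated cells and 100% = wells with medium but no cells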
KLF5 inh: inhibitors of KLF5 expression; inhibition, % at 5 µM; hit rate 0.23% among 290,000; DLD-1 KLF5 promoter-luciferase reporter, luminescence;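 active = inhibition above a per-plate limit of that plate's mean compound inhibition plus 3 SD, cut at about 60% in these data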;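 also: 0% = DMSO wells and 100% = LY294002 at 200 µM; higher means less KLF5 promoter-driven luciferase light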
Jurkat NFkB inh: inhibitors of the PMA/ionomycin-induced NF-kB reporter in Jurkat cells; PMA/ionomycin-induced NF-kB luciferase reporter, luminescence; inhibition, % at 4 µM; hit rate 0.53% among 330,000; in the data active = inhibition above about 50%
Mdm2-MdmX inh: disrupts the human Mdm2-MdmX interaction; inhibition, % at 8 µM; O15151+Q00987; SaOS-2 split-luciferase Mdm2/MdmX complementation, luminescence; hit rate 3% among 330,000;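 active = inhibition of at least 50% at 8 µM in the primary screen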
Gli antag conf: Gli-SUFU antagonism confirmation, single concentration; shares compounds with Gli-Sufu block; Sufu-KO-LIGHT cells, Gli luciferase reporter, luminescence; inhibition, % at 5 µM; hit rate 40% among 2,500;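 active = mean inhibition at 5 µM reaching about 45%, limit read from the data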;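 also: plate controls were DMSO-treated cells for no effect and wells lacking cells for full effect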
Gli cytotox: cytotoxic in Gli-SUFU antagonist counter-screen | AID 651994 | hit rate 32% among 2,500 | Sufu-KO-LIGHT cells cytotoxicity, ATP luminescence | cytotoxicity, % at 5 µM | shares compounds with Gli-Sufu block;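 active = mean cytotoxicity at 5 µM above about 25%, limit read from the data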;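 also: cells exposed to compound overnight for roughly 16 to 18 hours; plate controls were DMSO wells with cells for no effect and medium without cells for full effect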
Wnt3a counter: counter-screen for Gli-SUFU antagonists: Wnt3a reporter inhibition; shares compounds with Gli-Sufu block; Wnt-LIGHT cells, Wnt3a-driven luciferase reporter, luminescence; AID 651995; hit rate 20% among 2,500; inhibition, % at 6.25 µM;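 active = mean inhibition above about 25%, limit read from the data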
Numbers without * were called inactive. Only some compounds are listed: those with a hit (about 4.1% of all), similar ones and a draw of the others.

Screening CC(C)n1c(-c2ccco2)csc1=Nc1cccnc1 returned aSyn UTR inh -37.9, 697 NFkB inh -55.4, Gli-Sufu block 50.2, KLF5 inh 19.5, Jurkat NFkB inh 17.5, Mdm2-MdmX inh -7.7, Gli antag conf 50.8*, Gli cytotox 25.0* and Wnt3a counter 18.1.
`COc1ccc(C(=O)C[n+]2cc(-c3ccc(OC)cc3)n3c2CCCC3)cc1` gave aSyn UTR inh 4.7, 697 NFkB inh -19.5, Gli-Sufu block 73.5*, KLF5 inh 2.8, Jurkat NFkB inh 37.1, Mdm2-MdmX inh 36.6, Gli antag conf 68.0*, Gli cytotox 26.2* and Wnt3a counter -4.0.
CCCCN(CC)CCNC(=O)c1cc2c(-c3ccccc3F)nn(C)c2s1 was read as aSyn UTR inh -74.8, 697 NFkB inh 0.4, Gli-Sufu block 18.6, KLF5 inh -0.3, Jurkat NFkB inh 6.6 and Mdm2-MdmX inh 32.3.
CN1CCC(N(C)C(=O)c2cc(=O)c3ccccc3o2)CC1 was read as aSyn UTR inh -1.7, 697 NFkB inh -14.0, Gli-Sufu block 3.5, KLF5 inh -11.6, Jurkat NFkB inh -11.7 and Mdm2-MdmX inh 15.7.
`Oc1cccc(Nc2c3ccccc3nc3ccccc23)c1` gave aSyn UTR inh -80.6, 697 NFkB inh -33.4, Gli-Sufu block 13.0, KLF5 inh -5.0, Jurkat NFkB inh 5.0 and Mdm2-MdmX inh 28.9.
`CC(=O)Nc1cc(-c2nn(CC(=O)N3CCCCC3)c(=O)c3ccccc23)ccc1N1CCOCC1` gave aSyn UTR inh 14.0, 697 NFkB inh -28.2, Gli-Sufu block 50.7, KLF5 inh -21.1, Jurkat NFkB inh -10.1, Mdm2-MdmX inh -23.3, Gli antag conf 15.6, Gli cytotox 8.9 and Wnt3a counter -24.8.
For CCCCNC(=S)N(C)/N=C/c1ccc2c(c1)OCO2 the results were aSyn UTR inh 22.7, 697 NFkB inh -22.9, Gli-Sufu block 99.3*, KLF5 inh -39.1, Jurkat NFkB inh -29.8, Mdm2-MdmX inh 27.6, Gli antag conf 20.7, Gli cytotox 22.8 and Wnt3a counter 8.2.
C=CCc1cccc(/C=N/NC(=O)CCCNc2ccc(C)cc2)c1O was read as aSyn UTR inh -19.5, Gli-Sufu block -5.7 and KLF5 inh -12.2.
For CCC(C)CCN1C(N(C)C)=NC[C@@H]1CC(C)C (some centres undefined) the results were 697 NFkB inh -14.7, Gli-Sufu block 70.7*, Jurkat NFkB inh -6.2, Mdm2-MdmX inh 21.5, Gli antag conf 55.9*, Gli cytotox 15.6 and Wnt3a counter 18.0.
`COc1cccc2c(N/N=C/c3ccccc3)cc(C)nc12` gave aSyn UTR inh 21.1, 697 NFkB inh -15.8, Gli-Sufu block -5.5, KLF5 inh -40.8, Jurkat NFkB inh -15.0 and Mdm2-MdmX inh 17.3.
c1ccc(CNC2CC3CCC2C3)cc1 (centres undefined) was read as Gli-Sufu block 8.7.
CC(=O)c1c(C)[nH]c(C(=O)OCC(=O)Nc2cccc(S(=O)(=O)N3CCCC3)c2)c1C was read as aSyn UTR inh -44.0, 697 NFkB inh -16.6, Gli-Sufu block 58.0*, KLF5 inh -13.8, Jurkat NFkB inh 46.4, Mdm2-MdmX inh 7.3, Gli antag conf 53.0*, Gli cytotox 13.8 and Wnt3a counter -20.0.
`C=C(c1ccc2nc(NC(=O)OC)[nH]c2c1)c1cccs1` gave Gli-Sufu block 12.7.
Screening CCCCC(Nc1ncnc2ccccc12)C(=O)O (centres undefined) returned aSyn UTR inh -3.6, 697 NFkB inh 19.6, Gli-Sufu block 2.6, KLF5 inh -41.5, Jurkat NFkB inh 6.4 and Mdm2-MdmX inh 17.5.
